Records with an inconclusive call do not appear. The source made the active and inactive calls. Calls come from the whole dose curve; as a rule, active = well fitted curve in the direction sought with a large enough effect; inconclusive = small, poorly fitted or top-dose-only effect, or another doubt; inactive = no such curve, though single readings can be large; an effect the other way counts as inactive or inconclusive.
Assays:
[1] = P-glycoprotein substrates identified in KB-3-1 adenocarcinoma cell line, qHTS therapeutic library screen (AID 1346986); note: nearly all actives have a fitted effect of over 60% in size
Outline: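 Dose-response cytotoxicity, KB-3-1 vs P-gp-high KB-8-5-11, no colchicine in assay medium. Read: CellTiter-Glo at 72 h.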

[2] = P-glycoprotein substrates identified in KB-8-5-11 adenocarcinoma cell line, qHTS therapeutic library screen (AID 1346987); note: nearly all actives have a fitted effect of over 65% in size; for activity change, negative = cytotoxicity: series mostly up to about 44 µM; % is set by controls: 0 for no effect and ±100 for the full control effect
Outline: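 Human cervical adenocarcinoma KB-8-5-11 cells, selected in colchicine to over-express P-gp and assayed without it, were exposed for 72 h to titrated compounds. An ATP-based luminescent viability signal gave AC50.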

[3] = test system: Zika virus NS2B-NS3 protease (unlinked complex); assay: Primary screen GU Rhodamine qHTS for Zika virus inhibitors: Unlinked NS2B-NS3 protease assay (AID 1347159); note: nearly all actives have a fitted effect of over 60% in size; note: potency is the fitted concentration of half-maximal effect
Outline: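 Buffer 10 mM Tris-HCl pH 8.0, 0.01% Tween 20. Unlinked protease 25 nM; compound preincubation 15 min, RT, protected from light. Substrate Rhod110, 1.5 microM; ~15% conversion in 15 min.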

[4] = test system: Zika virus NS2B-NS3 protease (linked construct); assay: Primary screen NINDS Rhodamine qHTS for Zika virus inhibitors (AID 1347160); note: nearly all actives have a fitted effect of over 55% in size; note: potency is the fitted concentration of half-maximal effect
Outline: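 Aprotinin served as in-plate control. Conditions: 25 nM linked NS2B-NS3, pH 8.0 Tris buffer, titrated compounds, 15 min preincubation and 15 min reaction with 1.5 microM Rhod110 substrate at room temperature.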

O=C(O[C@@H]1O[C@H](CO)[C@@H](O)[C@H](O)[C@H]1O)c1ccccc1
inactive: Potency [1] | Potency [2] | Potency [3] | Potency [4]

COc1cc(O)cc2c1C(=O)OC(C)CCCCCCC2 (centres undefined)
inactive: Potency [1] | Potency [2]
active: Potency [3] 20 µM | Potency [4] 14.1 µM

O=C(Nc1ccn(Cc2c(F)cccc2C(F)(F)F)n1)c1c(F)cccc1F
inactive: outcome [1] inactive [at 9.29 µM] | activity change, negative = cytotoxicity [2] 7.74% [at 9.29 µM] | Potency [3] | Potency [4]

CC1(C)CC[C@]2(C(=O)O[C@@H]3O[C@H](CO[C@@H]4O[C@H](CO)[C@@H](O)[C@H](O)[C@H]4O)[C@@H](O)[C@H](O[C@@H]4O[C@H](CO)[C@@H](O)[C@H](O)[C@H]4O)[C@H]3O)CC[C@]3(C)C(=CCC4[C@@]5(C)CC[C@H](O[C@@H]6OC[C@@H](O)[C@H](O)[C@H]6O)[C@@](C)(C(=O)O)C5CC[C@]43C)[C@@H]2C1 (some centres undefined)
inactive: outcome [1] inactive [at 9.29 µM] | activity change, negative = cytotoxicity [2] 2.51% [at 9.29 µM] | Potency [3] | Potency [4]

O=C(O)CCc1c(C(=O)O)[nH]c2cc(Cl)cc(Cl)c12
inactive: Potency [1] | Potency [2] | Potency [3] | Potency [4]

C=CCC1=C[C@]2(OC)[C@H](C)[C@@H](c3ccc(OC)c(OC)c3)O[C@]2(OC)CC1=O
inactive: Potency [1] | Potency [2] | Potency [3] | Potency [4]

From PubChem BioAssay (NCATS)
